What was measured:
Assay in all cases: log2 ratio of Biotin-Ahx-Ub-VS probe labelling (fragment/DMSO); higher = less target engagement (more negative = stronger competition), active = hit call of the paper (q ≤ 0.05, log2 ratio ≤ -1)
Details in all cases: compound concentration: 200 uM; treatment time: 3 h
ALG13 = biological target: T1, ALG13 (UniProt Q9NP73)
T1 sequence (whole entry): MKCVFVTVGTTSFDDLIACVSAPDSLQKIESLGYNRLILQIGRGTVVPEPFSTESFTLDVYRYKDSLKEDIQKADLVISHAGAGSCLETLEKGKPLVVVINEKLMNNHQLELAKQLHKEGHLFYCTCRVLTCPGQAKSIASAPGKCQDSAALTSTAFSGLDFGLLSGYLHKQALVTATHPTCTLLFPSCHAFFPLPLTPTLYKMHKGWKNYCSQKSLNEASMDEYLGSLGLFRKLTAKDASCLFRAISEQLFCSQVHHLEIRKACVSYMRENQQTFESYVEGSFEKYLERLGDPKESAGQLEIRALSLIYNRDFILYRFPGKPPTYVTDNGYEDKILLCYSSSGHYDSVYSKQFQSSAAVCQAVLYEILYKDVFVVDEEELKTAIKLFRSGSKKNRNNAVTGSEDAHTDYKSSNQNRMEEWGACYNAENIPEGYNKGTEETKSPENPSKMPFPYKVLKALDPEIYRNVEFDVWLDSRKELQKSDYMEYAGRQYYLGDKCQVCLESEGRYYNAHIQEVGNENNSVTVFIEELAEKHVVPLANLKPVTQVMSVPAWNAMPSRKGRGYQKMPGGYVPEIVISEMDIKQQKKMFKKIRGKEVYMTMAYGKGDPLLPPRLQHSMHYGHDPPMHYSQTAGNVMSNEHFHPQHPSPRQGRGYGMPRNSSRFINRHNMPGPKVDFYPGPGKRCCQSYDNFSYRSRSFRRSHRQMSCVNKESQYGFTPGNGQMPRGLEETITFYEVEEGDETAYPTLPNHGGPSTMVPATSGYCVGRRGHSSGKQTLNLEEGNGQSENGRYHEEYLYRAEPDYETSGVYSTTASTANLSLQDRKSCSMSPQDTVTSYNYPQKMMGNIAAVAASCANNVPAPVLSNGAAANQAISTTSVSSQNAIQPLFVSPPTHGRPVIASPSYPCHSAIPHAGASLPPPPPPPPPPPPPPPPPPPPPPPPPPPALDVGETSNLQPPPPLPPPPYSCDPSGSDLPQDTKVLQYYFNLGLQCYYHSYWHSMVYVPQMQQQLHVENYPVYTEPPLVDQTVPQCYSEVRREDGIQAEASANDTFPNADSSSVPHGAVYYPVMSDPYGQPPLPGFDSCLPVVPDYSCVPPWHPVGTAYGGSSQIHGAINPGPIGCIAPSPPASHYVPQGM
Outline: (§1)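 In triplicate, 495 µg of HEK293T lysate per sample was incubated with fragment at 200 µM or vehicle for 3 h. Biotin-Ahx-Ub-VS was then added to 0.5 µM final for 1 h, and labelled DUBs were captured with NeutrAvidin, digested with LysC and trypsin, and measured by diaPASEF LC-MS/MS. Data are average log2 fragment/vehicle ratios by unpaired t-test from global-median-normalised Spectronaut label-free quantities, restricted to proteins with ≥2 unique peptides.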

ATXN3 = ATXN3 (UniProt P54252)
Outline: as §1

BAP1 = biological target: T2, BAP1 (UniProt Q92560)
T2 sequence (whole entry): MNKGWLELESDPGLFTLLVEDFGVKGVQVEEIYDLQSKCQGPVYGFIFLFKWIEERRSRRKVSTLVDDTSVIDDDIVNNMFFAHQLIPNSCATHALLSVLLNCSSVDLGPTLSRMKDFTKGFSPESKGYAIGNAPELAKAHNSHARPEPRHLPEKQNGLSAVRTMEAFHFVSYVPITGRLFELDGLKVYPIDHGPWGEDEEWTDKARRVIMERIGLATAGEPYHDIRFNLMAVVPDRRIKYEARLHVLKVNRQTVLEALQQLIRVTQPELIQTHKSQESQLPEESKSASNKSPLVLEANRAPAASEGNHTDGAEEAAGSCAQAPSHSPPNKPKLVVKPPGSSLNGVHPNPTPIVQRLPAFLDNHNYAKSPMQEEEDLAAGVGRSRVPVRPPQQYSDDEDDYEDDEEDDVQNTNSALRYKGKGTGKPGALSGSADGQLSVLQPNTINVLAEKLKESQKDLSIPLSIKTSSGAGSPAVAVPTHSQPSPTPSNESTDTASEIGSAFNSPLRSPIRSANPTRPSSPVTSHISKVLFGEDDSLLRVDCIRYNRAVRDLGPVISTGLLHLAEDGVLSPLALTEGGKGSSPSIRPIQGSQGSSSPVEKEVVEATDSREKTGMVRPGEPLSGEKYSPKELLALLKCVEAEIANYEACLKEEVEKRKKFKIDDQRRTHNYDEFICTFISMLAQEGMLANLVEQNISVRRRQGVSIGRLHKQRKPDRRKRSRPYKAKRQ
Outline: as §1

EIF3F = EIF3F (UniProt O00303)
Outline: as §1

EIF3H = EIF3H (UniProt O15372)
Outline: as §1

FAM105A = biological target: T3, FAM105A (UniProt Q9NUU6)
T3 sequence (whole entry): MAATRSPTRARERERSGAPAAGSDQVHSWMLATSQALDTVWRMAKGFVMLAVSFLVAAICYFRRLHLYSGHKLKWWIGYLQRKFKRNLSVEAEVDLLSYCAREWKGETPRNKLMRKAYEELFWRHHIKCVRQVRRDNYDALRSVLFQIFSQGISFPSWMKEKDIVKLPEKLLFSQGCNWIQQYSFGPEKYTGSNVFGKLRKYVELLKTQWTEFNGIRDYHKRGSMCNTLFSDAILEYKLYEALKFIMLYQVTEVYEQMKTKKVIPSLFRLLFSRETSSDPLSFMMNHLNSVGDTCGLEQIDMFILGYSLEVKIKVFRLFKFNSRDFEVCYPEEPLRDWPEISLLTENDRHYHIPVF
Outline: as §1

OTUB1 = OTUB1 (UniProt Q96FW1)
Outline: as §1

OTUD4 = biological target: T4, OTUD4 (UniProt Q01804)
T4 sequence (whole entry): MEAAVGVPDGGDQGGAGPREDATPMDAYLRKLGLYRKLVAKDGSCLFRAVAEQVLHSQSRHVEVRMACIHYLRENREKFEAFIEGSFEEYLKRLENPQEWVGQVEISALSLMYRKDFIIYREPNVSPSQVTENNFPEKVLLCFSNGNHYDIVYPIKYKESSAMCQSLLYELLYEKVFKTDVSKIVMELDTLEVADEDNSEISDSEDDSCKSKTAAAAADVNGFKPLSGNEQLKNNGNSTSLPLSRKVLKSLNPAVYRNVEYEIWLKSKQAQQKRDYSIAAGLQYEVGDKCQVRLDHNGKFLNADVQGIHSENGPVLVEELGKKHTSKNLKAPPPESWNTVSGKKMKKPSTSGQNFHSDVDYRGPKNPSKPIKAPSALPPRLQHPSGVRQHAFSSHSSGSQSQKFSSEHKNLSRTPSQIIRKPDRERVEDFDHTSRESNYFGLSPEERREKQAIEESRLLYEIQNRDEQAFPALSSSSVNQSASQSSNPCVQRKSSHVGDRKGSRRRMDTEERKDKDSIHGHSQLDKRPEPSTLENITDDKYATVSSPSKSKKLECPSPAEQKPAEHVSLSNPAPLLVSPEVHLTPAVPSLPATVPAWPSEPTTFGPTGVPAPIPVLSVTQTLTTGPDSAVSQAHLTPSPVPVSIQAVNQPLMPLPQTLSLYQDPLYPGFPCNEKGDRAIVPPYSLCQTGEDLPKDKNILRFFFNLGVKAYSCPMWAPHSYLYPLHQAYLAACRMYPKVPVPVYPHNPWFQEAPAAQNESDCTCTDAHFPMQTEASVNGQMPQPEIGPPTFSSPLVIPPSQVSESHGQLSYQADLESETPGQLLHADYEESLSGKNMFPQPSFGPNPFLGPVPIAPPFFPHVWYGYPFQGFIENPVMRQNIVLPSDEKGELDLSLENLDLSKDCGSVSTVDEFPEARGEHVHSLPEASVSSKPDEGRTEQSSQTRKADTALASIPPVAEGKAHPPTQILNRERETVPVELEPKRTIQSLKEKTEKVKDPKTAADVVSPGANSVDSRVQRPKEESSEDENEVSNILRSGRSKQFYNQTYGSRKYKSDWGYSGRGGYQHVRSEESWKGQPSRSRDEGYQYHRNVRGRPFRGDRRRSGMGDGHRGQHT
Outline: as §1

OTUD5 = biological target: T5, OTUD5 (UniProt Q96G74)
T5 sequence (whole entry): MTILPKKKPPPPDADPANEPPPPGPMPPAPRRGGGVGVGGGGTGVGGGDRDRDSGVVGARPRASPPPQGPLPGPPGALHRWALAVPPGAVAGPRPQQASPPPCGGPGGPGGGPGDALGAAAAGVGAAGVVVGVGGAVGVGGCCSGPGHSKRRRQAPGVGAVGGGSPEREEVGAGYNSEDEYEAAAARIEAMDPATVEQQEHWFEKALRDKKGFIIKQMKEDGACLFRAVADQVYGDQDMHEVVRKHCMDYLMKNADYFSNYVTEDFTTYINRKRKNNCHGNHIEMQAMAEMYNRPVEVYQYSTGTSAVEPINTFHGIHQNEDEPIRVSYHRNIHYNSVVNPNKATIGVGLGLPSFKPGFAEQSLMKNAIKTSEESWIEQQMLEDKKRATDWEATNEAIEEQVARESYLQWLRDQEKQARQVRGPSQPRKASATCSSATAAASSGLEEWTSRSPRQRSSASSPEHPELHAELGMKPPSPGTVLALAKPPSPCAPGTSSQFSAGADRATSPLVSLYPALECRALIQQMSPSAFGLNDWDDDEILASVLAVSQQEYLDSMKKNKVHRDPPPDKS
Outline: as §1

Measured: log2 ratio of Biotin-Ahx-Ub-VS probe labelling

Sequence of ATXN3 (P54252 whole entry): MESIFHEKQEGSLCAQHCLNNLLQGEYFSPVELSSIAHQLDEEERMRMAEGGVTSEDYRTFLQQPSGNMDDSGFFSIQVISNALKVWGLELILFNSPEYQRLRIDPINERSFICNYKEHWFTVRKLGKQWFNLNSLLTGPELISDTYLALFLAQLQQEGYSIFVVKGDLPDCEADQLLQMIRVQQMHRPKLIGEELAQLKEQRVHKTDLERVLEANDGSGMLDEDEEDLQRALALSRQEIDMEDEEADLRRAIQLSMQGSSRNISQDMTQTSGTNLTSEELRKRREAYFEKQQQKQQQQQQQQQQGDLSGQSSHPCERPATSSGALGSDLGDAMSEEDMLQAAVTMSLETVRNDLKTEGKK
Sequence of EIF3H (O15372 whole entry): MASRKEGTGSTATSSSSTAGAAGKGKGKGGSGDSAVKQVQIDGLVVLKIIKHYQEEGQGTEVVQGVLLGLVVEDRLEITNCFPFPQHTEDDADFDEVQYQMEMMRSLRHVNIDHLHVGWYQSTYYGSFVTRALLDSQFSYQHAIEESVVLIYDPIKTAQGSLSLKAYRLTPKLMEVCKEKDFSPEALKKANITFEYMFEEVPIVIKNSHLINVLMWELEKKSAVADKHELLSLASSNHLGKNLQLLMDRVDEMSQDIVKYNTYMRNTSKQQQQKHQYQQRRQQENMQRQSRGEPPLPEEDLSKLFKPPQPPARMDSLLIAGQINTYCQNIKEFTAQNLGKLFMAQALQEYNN
Sequence of OTUB1 (Q96FW1 whole entry): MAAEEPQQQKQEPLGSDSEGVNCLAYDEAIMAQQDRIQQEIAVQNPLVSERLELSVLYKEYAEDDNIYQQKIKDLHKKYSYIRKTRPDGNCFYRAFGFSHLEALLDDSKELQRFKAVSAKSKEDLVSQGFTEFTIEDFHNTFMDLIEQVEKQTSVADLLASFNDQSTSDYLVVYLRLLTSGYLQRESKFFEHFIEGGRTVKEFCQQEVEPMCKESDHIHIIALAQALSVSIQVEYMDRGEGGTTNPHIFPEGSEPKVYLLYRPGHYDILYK
Sequence of EIF3F (O00303 whole entry): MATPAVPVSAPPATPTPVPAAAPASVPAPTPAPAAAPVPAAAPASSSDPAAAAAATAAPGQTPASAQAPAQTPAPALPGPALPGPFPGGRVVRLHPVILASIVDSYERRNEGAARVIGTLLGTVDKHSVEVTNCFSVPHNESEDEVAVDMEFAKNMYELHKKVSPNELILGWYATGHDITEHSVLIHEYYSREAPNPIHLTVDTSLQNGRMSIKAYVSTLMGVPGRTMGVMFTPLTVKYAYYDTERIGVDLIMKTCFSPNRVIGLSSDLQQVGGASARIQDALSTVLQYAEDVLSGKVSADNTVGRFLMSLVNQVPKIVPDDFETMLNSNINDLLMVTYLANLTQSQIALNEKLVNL

Cc1cccc(NC(=O)[C@@H]2CCCN2C(=O)CCl)n1
inactive: ALG13 0.103 | ATXN3 -0.532 | BAP1 -0.719 | EIF3F -0.372 | EIF3H 0.0856 | FAM105A 0.18 | OTUB1 -0.512 | OTUD4 -0.432 | OTUD5 -0.514
